AMA1-RON2 inh – qHTS for Inhibitors of AMA1-RON; Towards Development of Antimalarial Drug Lead: Primary Screen; Potency, µM (top dose mostly 58.2 µM), for inactives: at the top dose activity change, negative = inhibition, hits mostly inhibitors; AlphaScreen AMA1-biotinylated RON2 peptide binding; AID 720542, 2013; Plasmodium falciparum AMA1 (3D7) - RON2 peptide interaction; 0.2% of 360,000 active;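 further: 0% = vehicle wells and -100% = peptide control; nearly all actives have a fitted effect of over 45% in size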
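AMA1 (3D7) with his tag at 25 nM final met compounds first, then biotinylated RON2 peptide at 25 nM; detection used donor plus acceptor beads, 10 µg/mL apiece, read by AlphaScreen after 30 min at room temperature.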
AmpC inh no detg – qHTS Inhibitors of AmpC Beta-Lactamase (assay without detergent). P00811. AmpC nitrocefin hydrolysis, absorbance 480 nm, 0.0001% Triton. Potency, µM (doses to about 57.1 µM), inactives show top-dose activity change, negative = inhibition, most hits filed as inhibitors. 0.52% of 330,000 active;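 further: plate controls were no compound for no effect and no enzyme for full effect; nearly all actives have a fitted effect of over 20% in size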
Target sequence (P00811 whole entry, looked up): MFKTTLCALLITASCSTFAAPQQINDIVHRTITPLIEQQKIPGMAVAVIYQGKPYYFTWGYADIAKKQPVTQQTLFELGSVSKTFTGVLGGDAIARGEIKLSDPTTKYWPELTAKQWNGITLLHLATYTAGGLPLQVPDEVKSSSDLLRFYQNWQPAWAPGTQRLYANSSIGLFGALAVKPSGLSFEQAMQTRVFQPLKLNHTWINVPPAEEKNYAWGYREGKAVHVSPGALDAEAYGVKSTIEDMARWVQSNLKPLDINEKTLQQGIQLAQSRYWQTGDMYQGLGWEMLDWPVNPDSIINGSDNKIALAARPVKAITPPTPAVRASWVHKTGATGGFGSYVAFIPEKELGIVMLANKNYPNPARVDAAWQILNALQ
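AmpC (5.3 nM in the dispensed reagent) in 20 mM phosphate pH 7.0 with 0.01% (detergent screen) or 0.0001% Triton X-100 was preincubated with compounds for 15 min at room temperature. Nitrocefin was then added from an 800 uM solution, and hydrolysis was followed at 480 nm.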
AmpC detergent – qHTS Inhibitors of AmpC Beta-Lactamase (assay with detergent); AmpC hydrolysis of nitrocefin, absorbance 480 nm, 0.01% Triton; Potency, µM (series often up to 114 µM), for the others: at the top dose activity change, negative = inhibition, most hits filed as inhibitors; 0.041% of 370,000 active;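 further: 0% = no-compound wells and -100% = no-enzyme wells; nearly all actives have a fitted effect of over 25% in size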
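20 mM phosphate pH 7.0 + 0.01% (detergent screen) or 0.0001% Triton X-100; 5.3 nM AmpC reagent; cpd preinc 15 min RT; nitrocefin (800 uM stock) to start; A480 q20 s × 4 min; Activity was normalised to no-enzyme and no-compound control wells.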
Vaccinia mCherry – qHTS for Stage-Specific Inhibitors of Vaccinia Orthopoxvirus: mCherry Reporter Primary qHTS. Vaccinia virus mCherry reporter infection, fluorescence. Potency, µM (series often up to 36.5 µM), inactives show at the highest dose activity change, negative = inhibition, usual class: inhibitors. 0.63% of 310,000 active. AID 720579, 2013; calls by dose curve; tested in A549 cells; further: on the % scale 0 is the no-effect control and ±100 the full control effect; nearly all actives have a fitted effect of over 35% in size
SARS PLpro yeast – qHTS of Yeast-based Assay for SARS-CoV PLP; 0.19% of 330,000 active; Potency, µM (series often up to 32.9 µM), without a hit: at the highest dose activity, positive = growth rescue, hits mostly activators; S. cerevisiae expressing SARS-CoV PLpro, growth rescue; calls by dose curve; further: 0% is about no effect; nearly all actives have a fitted effect of over 55% in size
Vaccinia Venus – qHTS for Stage-Specific Inhibitors of Vaccinia Orthopoxvirus: Venus Reporter Primary qHTS; Vaccinia virus Venus reporter expression, fluorescence; Potency, µM (highest dose often 36.5 µM), for the others: top-dose activity change, negative = inhibition, hits mostly inhibitors; 0.46% of 330,000 active; AID 720580, 2013; calls by dose curve; tested in A549 cells; further: on the % scale 0 is the no-effect control and ±100 the full control effect; nearly all actives have a fitted effect of over 30% in size
Numbers without * were called inactive; i = inactive; ? = inconclusive; nt = not tested or not shown; [ ] = another dose, or the depositor's remark. In the library only some 1.3% were active in any assay of this set; here they are far more common. Unless noted, the call rests on the fitted dose curve; in most records, active means well fitted curve in the direction sought with a large enough effect; inconclusive means small, poorly fitted or top-dose-only effect, or another doubt; inactive means no such curve, though single readings can be large; an effect the other way counts as inactive or inconclusive. Potency means the concentration at half of the fitted maximal effect.

SMILES | AMA1-RON2 inh | AmpC inh no detg | AmpC detergent | Vaccinia mCherry | SARS PLpro yeast | Vaccinia Venus
CC(=O)Nc1ccc(NC(=O)C(C)OC(=O)/C=C/c2cn(-c3ccccc3)nc2-c2cccnc2)cc1 (stereo not given) | 3% | 41% | -6% | 13µM* | 21% | ?
COc1cc2c(NC3CCN(C)CC3)nc(N3CCCN(C)CC3)nc2cc1OCC1CCCCN1 (stereo not given) | nt | nt | nt | 5µM* | nt | 16µM*
CN(C)c1ccc(-c2ccnc3c2CC(C)(C(=O)Nc2cccc(N(C)C)c2)O3)cc1 (stereo not given) | 18µM* | nt | nt | 3% | nt | 3%
CC(C)(CNC(=O)C1CCN(S(=O)(=O)c2cc([N+](=O)[O-])ccc2Cl)CC1)N1CCOCC1 | 9% | 31% | -12% | 14µM* | -6% | ?
CCc1ccc(Oc2c(C(F)(F)F)oc3c(CN4CCCC(C)C4)c(O)ccc3c2=O)cc1 (stereo not given) | nt | nt | 26% | -6% | nt | -1%
COC(=O)C1=C(c2cccc(OCc3ccccc3)c2)C[C@@H]2CC[C@H]1N2C(=O)NCc1ccc(C(C)(C)C)cc1 | -8% | -9% | 7% | ? | -1% | ?
CN1CCN(CC(=O)N2CCn3c4c(c5cc(C6CCCCC6)ccc53)CCCC42)CC1 (stereo not given) | ? | 145% | 0% | 11µM* | -15% | ?
CCNc1nc(C#N)nc(Nc2ccccc2)n1 | nt | nt | nt | -12% | nt | -24%
C=CC(=O)N1C/C=C\C(c2ccc(OC)cc2)N(Cc2ccc(F)cc2)C(=O)C1 (stereo not given) | 3% | 41% | -6% | ? | -2% | 0.89µM*
COc1ccccc1/C=C/C(=O)c1c2c(c(C)[nH]c1=O)CCCC2 | 5% | -19% | -7% | ? | 3% | 11µM*
Cc1ccc(C(=O)NC(=S)Nc2ccc3c(c2)OCCO3)c(C)c1 | -21% | -29% | -2% | nt | -6% | -23%
CCC1CN(Cc2cn[nH]c2-c2ccccc2)Cc2cc(OC)ccc2O1 (stereo not given) | nt | nt | nt | -21% | nt | -18%
COc1cc(/C=C/C(=O)O)ccc1OS(=O)(=O)c1cc(C)ccc1C | -2% | -33% | -25% | -25% | -1% | 3%
CCc1cccc2c(C(=O)COC(=O)c3ccc(O)cc3)c[nH]c12 | 17% | 28µM* | -11% | -21% | 3% | -21%
CCC1(C2CCN(Cc3cc4ccccc4o3)CC2)NC(=O)N(CC2COc3ccccc3O2)C1=O (stereo not given) | nt | nt | nt | ? | nt | -35%
COc1ccc(-c2nn(-c3ccccc3)cc2/C=N/O)cc1OC | -10% | -15% | 4% | nt | -2% | nt
CCCCc1cc(=O)oc2c(CN3CCCC3)c(O)ccc12 | 5% | -7% | -10% | nt | 0% | nt
CCOC(=O)c1cc2c(=O)n3ccccc3nc2n(Cc2ccco2)c1=NC(=O)c1cc(C)cc(C)c1 | nt | nt | 5% | ? | nt | 10µM*
Cc1ccc(-c2csc(N)n2)cc1 | -5% | nt | nt | 11µM* | nt | ?
Cc1ccc(/C=N/n2nnnc2N)cc1 | 2% | nt | nt | -2% | nt | -3%
CC(=O)Nc1ccccc1OCc1cc(=O)n2c3c(sc2n1)CCCC3 | nt | nt | 0% | -10% | nt | -2%
Cc1ccc2nc(NC(=O)c3ccc(S(=O)(=O)N4CCC(C)CC4)cc3)sc2c1 | nt | nt | 18% | -6% | nt | 0%
CC(=NNC(=S)SCc1ccccc1)c1ccccn1 | -1% | nt | nt | 10µM* | nt | ?
O=c1[nH]c(=O)n(Cc2ccccc2)c2nc(-c3ccc(Oc4ccc(F)cc4)c([N+](=O)[O-])c3)n(CCO)c12 | -21% | 37% | -3% | -21% | 10% | 10µM*
CC1(OC(=O)C2CCCC2)C(=O)C=C2C=C(c3ccsc3)OC=C2C1=O (stereo not given) | -26% | -17% | -7% | -10% | 0% | 16%
SMILES | AMA1-RON2 inh | AmpC inh no detg | AmpC detergent | Vaccinia mCherry | SARS PLpro yeast | Vaccinia Venus
COc1ccc(N2CCN(C(=O)c3cn(C4CCCC4)c(=O)c4c3c3ccccc3n4C)CC2)cc1 | 14µM* | 84% | 0% | -17% | 0% | -21%
Cc1cc(N/N=C/c2ccccc2Cl)nc(NCc2ccccc2)n1 | -21% | -18% | ? | 13µM* | -72% | ?
O=C(NCCc1ccco1)C(=O)NCC1CCCN1S(=O)(=O)c1ccccc1 (stereo not given) | -2% | -12% | 1% | ? | -6% | -22%
COc1ccc(S(=O)(=O)NCCc2cn3cccc(C)c3n2)cc1OC | -1% | 10µM* | ? | -17% | -6% | -1%
Oc1ccc2ccccc2c1N=Nc1ccccc1F | 10µM* | -18% | 4% | nt | -2% | nt
C(=C\c1ccc2ccccc2n1)/c1ccccc1 | 53% | -34% | -4% | 5µM* | -7% | ?
COc1cccc(-n2nc(C(N)=O)c(O)cc2=O)c1 | 1% | -21% | 0% | i | 0% | -8%
CCN(CC)S(=O)(=O)c1ccc(-c2nnc(SCC(=O)N3c4ccccc4CC3C)o2)cc1 (stereo not given) | 4% | -7% | -5% | 0.63µM* | 0% | ?
O=C(CCN1C(=O)S/C(=C\c2cccs2)C1=O)NC1=NCCS1 | 6%[11.6 µM] | 22µM* | -3% | -15% | -21% | -18%
COCc1c(C(=O)NC2CCCCC2)cnn1-c1nccc(-c2cc(C)sc2C)n1 | nt | nt | nt | -2% | nt | -1%
CC(=NNC(=S)Nc1cccc(Cl)c1)c1ccccn1 | -42% | nt | nt | 2.8µM* | nt | ?
Cc1ncc2c(c1CNC(=O)/C=C/c1cccs1)CCN(C(=O)c1c(C)noc1C)C2 | nt | nt | nt | -14% | nt | 8%
Cc1ccc(N=C2NC(=O)/C(=C\c3ccco3)S2)cc1 | -4% | -44% | -15% | -16% | -5% | -4%
CC(=O)NCCNc1nc(NC(C)C)nc2cc(-c3ccccc3)sc12 | -11% | nt | nt | 8% | nt | -20%
Oc1ccc(/C=N/Nc2nc(-c3ccc(Cl)cc3)cc(C(F)(F)F)n2)cc1 | -7%[11.6 µM] | 16µM* | -9% | 11µM* | -7% | 11µM*
CC(C)(C)C1=CC(=Nc2ccccc2N)C=C(C(C)(C)C)C1=O | 11µM* | -10% | ? | -15% | 2% | -9%
CC1(C)CN=c2s/c(=C\c3ccc(Cl)cc3)c(=O)n2C1 | 60% | 28% | 3% | 10µM* | -1% | ?
COc1cccc(CNc2ccc(N3CCCCC3)cc2)c1OC | 35µM* | -4% | 5% | nt | -7% | 32%
COc1ccc(-n2ncc(Cl)c(Cl)c2=O)cc1 | -2% | -17% | -13% | -21% | -1% | -22%
COc1cc(CN2CCOc3ccc(CN4CCC(O)(c5cccnc5)CC4)cc3C2)ccc1F | nt | nt | nt | -13% | nt | -1%

Screening results from PubChem BioAssay.
